# Values joined by “and” are separate entries in the source; they are usually repeats but may differ in a detail not shown here. Equal entries are not always repeated. The campaign covered roughly 5,500 compounds. About 2,000 (36%) were called active. About 18% were inconclusive and are not listed. Cut-off read from the data, not from the text of the source: active = normalized growth mostly below about 0.91 (no sharp cut-off); inconclusive = no clear call, values can overlap the other calls; inactive = mostly above about 0.92. The list shows a part of the results.
# Experiment: chemical genetic growth profiling, strain panel (AID 1159580);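 note: tested at 20 µM; growth read once vehicle control cultures reached saturation at 30 °C; 1 = growth at the plate median or of vehicle wells; lower values mean less growth of the strain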
# Conditions: S. cerevisiae deletion strains, growth OD
smiles,measurement,setting,value
O=[N+]([O-])c1ccc(O)c([N+](=O)[O-])c1,normalized growth,"locus YAL013W, strain DEP1, stronger effect = lower value",0.837 (active)
same,normalized growth,"locus YAL021C, strain ccr4, stronger effect = lower value",0.869 (active)
same,normalized growth,"locus YAL026C, strain drs2, stronger effect = lower value",0.776 (active)
same,normalized growth,"locus YAL030W, strain snc1, stronger effect = lower value",0.812 (active)
same,normalized growth,"locus YBL061C, strain skt5, stronger effect = lower value",0.832 (active)
same,normalized growth,"locus YBR009C, strain hhf1, stronger effect = lower value",0.823 (active)
same,normalized growth,"locus YBR021W, strain FUR4, stronger effect = lower value",0.647 (active)
same,normalized growth,"locus YBR023C, strain chs3, stronger effect = lower value",0.88 (active)
same,normalized growth,"locus YBR171W, strain sec66, stronger effect = lower value",0.799 (active)
same,normalized growth,"locus YBR229C, strain ROT2, stronger effect = lower value",0.839 (active)
same,normalized growth,"locus YBR231C, strain swc5, stronger effect = lower value",0.851 (active)
same,normalized growth,"locus YBR279W, strain paf1, stronger effect = lower value",0.817 (active)
same,normalized growth,"locus YCL011C, strain gbp2, stronger effect = lower value",0.807 (active)
same,normalized growth,"locus YCL016C, strain dcc1, stronger effect = lower value",0.873 (active)
same,normalized growth,"locus YCL029C, strain bik1, stronger effect = lower value",0.693 (active)
same,normalized growth,"locus YCL069W, strain vba3, stronger effect = lower value",0.775 (active)
same,normalized growth,"locus YCR088W, strain abp1, stronger effect = lower value",0.775 (active)
same,normalized growth,"locus YDL005C, strain med2, stronger effect = lower value",0.875 (active)
same,normalized growth,"locus YDL035C, strain GPR1, stronger effect = lower value",0.871 (inactive)
same,normalized growth,"locus YDL040C, strain nat1, stronger effect = lower value",0.848 (active)
same,normalized growth,"locus YDL074C, strain BRE1, stronger effect = lower value",0.824 (inactive)
same,normalized growth,"locus YDL101C, strain DUN1, stronger effect = lower value",0.877 (active)
same,normalized growth,"locus YDL134C, strain PPH21, stronger effect = lower value",0.796 (active)
same,normalized growth,"locus YDL185W, strain tfp1, stronger effect = lower value",0.109 (active)
same,normalized growth,"locus YDL192W, strain arf1, stronger effect = lower value",0.759 (active)
same,normalized growth,"locus YDR001C, strain nth1, stronger effect = lower value",0.766 (active)
same,normalized growth,"locus YDR069C, strain doa4, stronger effect = lower value",0.936 (inactive)
same,normalized growth,"locus YDR101C, strain arx1, stronger effect = lower value",0.686 (active)
same,normalized growth,"locus YDR137W, strain rgp1, stronger effect = lower value",0.915 (inactive)
same,normalized growth,"locus YDR150W, strain NUM1, stronger effect = lower value",0.788 (active)
same,normalized growth,"locus YDR159W, strain sac3, stronger effect = lower value",0.677 (active)
same,normalized growth,"locus YDR162C, strain NBP2, stronger effect = lower value",0.785 (active)
same,normalized growth,"locus YDR195W, strain ref2",0.927 (inactive)
same,normalized growth,"locus YDR297W, strain sur2, stronger effect = lower value",0.826 (active)
same,normalized growth,"locus YDR318W, strain mcm21, stronger effect = lower value",0.727 (active)
same,normalized growth,"locus YDR334W, strain swr1, stronger effect = lower value",0.742 (active)
same,normalized growth,"locus YDR335W, strain msn5, stronger effect = lower value",0.798 (active)
same,normalized growth,"locus YDR388W, stronger effect = lower value",0.694 (active)
same,normalized growth,"locus YDR392W, strain spt3, stronger effect = lower value",0.674 (active)
same,normalized growth,"locus YDR502C, strain sam2, stronger effect = lower value",0.735 (active)
same,normalized growth,"locus YEL003W, strain gim4, stronger effect = lower value",0.829 (active)
same,normalized growth,"locus YEL037C, strain rad23, stronger effect = lower value",0.797 (active)
same,normalized growth,"locus YEL061C, strain CIN8 (second series), stronger effect = lower value",0.794 (active)
same,normalized growth,"locus YEL061C, strain CIN8, stronger effect = lower value",0.817 (active)
same,normalized growth,"locus YER015W, strain faa2, stronger effect = lower value",0.795 (active)
same,normalized growth,"locus YER016W, strain bim1, stronger effect = lower value",0.89 (active)
same,normalized growth,"locus YER110C, stronger effect = lower value",0.64 (active)
same,normalized growth,"locus YER111C, strain swi4, stronger effect = lower value",0.79 (active)
same,normalized growth,"locus YER155C, strain BEM2 (second series), stronger effect = lower value",0.615 (active)
same,normalized growth,"locus YER155C, strain BEM2, stronger effect = lower value",0.63 (active)
same,normalized growth,"locus YER167W, strain BCK2, stronger effect = lower value",0.76 (active)
same,normalized growth,"locus YFR010W, strain ubp6, stronger effect = lower value",0.861 (active)
same,normalized growth,"locus YGL078C, strain dbp3, stronger effect = lower value",0.252 (active)
same,normalized growth,"locus YGL086W, strain mad1, stronger effect = lower value",0.779 (active)
same,normalized growth,"locus YGL167C, strain pmr1, stronger effect = lower value",0.84 (active)
same,normalized growth,"locus YGL173C, strain kem1, stronger effect = lower value",0.822 (active)
same,normalized growth,"locus YGL227W, strain vid30, stronger effect = lower value",0.743 (active)
same,normalized growth,"locus YGL240W, strain doc1, stronger effect = lower value",0.739 (active)
same,normalized growth,"locus YGL248W, strain PDE1, stronger effect = lower value",0.81 (active)
same,normalized growth,"locus YGL253W, strain hxk2, stronger effect = lower value",0.717 (active)
same,normalized growth,"locus YGR078C, strain PAC10, stronger effect = lower value",0.789 (active)
same,normalized growth,"locus YGR135W, strain pre9, stronger effect = lower value",0.76 (active)
same,normalized growth,"locus YGR229C, strain SMI1, stronger effect = lower value",0.81 (inactive)
same,normalized growth,"locus YGR252W, strain gcn5, stronger effect = lower value",0.709 (active)
same,normalized growth,"locus YHR013C, strain ard1, stronger effect = lower value",0.981 (inactive)
same,normalized growth,"locus YHR027C, strain rpn1, stronger effect = lower value",0.814 (active)
same,normalized growth,"locus YHR079C, strain IRE1 (second series), stronger effect = lower value",0.665 (active)
same,normalized growth,"locus YHR079C, strain IRE1, stronger effect = lower value",0.254 (active)
same,normalized growth,"locus YHR094C, strain hxt1, stronger effect = lower value",0.681 (active)
same,normalized growth,"locus YHR129C, strain ARP1, stronger effect = lower value",0.738 (active)
same,normalized growth,"locus YHR142W, strain chs7, stronger effect = lower value",0.792 (active)
same,normalized growth,"locus YHR200W, strain rpn10, stronger effect = lower value",0.736 (active)
same,normalized growth,"locus YIL066C, strain RNR3, stronger effect = lower value",0.794 (active)
same,normalized growth,"locus YIL073C, strain SPO22, stronger effect = lower value",0.986 (inactive)
same,normalized growth,"locus YIL125W, strain kgd1, stronger effect = lower value",0.211 (active)
same,normalized growth,"locus YIR030C, strain dcg1, stronger effect = lower value",0.694 (active)
same,normalized growth,"locus YJL092W, strain hpr5, stronger effect = lower value",0.759 (active)
same,normalized growth,"locus YJL095W, strain BCK1 (second series), stronger effect = lower value",0.834 (active)
same,normalized growth,"locus YJL095W, strain BCK1, stronger effect = lower value",0.801 (inactive) and 0.3 (active)
same,normalized growth,"locus YJL115W, strain asf1, stronger effect = lower value",0.757 (active)
same,normalized growth,"locus YJL129C, strain trk1, stronger effect = lower value",0.694 (active)
same,normalized growth,"locus YJL134W, strain LCB3, stronger effect = lower value",0.777 (active)
same,normalized growth,"locus YJL154C, strain vps35, stronger effect = lower value",0.773 (active)
same,normalized growth,"locus YJL164C, strain tpk1, stronger effect = lower value",0.863 (active)
same,normalized growth,"locus YJL166W, strain qcr8, stronger effect = lower value",0.85 (active)
same,normalized growth,"locus YJL168C, strain set2, stronger effect = lower value",0.719 (active)
same,normalized growth,"locus YJL187C, strain SWE1 (second series), stronger effect = lower value",0.825 (active)
same,normalized growth,"locus YJL187C, strain SWE1, stronger effect = lower value",0.842 (active)
same,normalized growth,"locus YJR043C, strain POL32, stronger effect = lower value",0.892 (inactive)
same,normalized growth,"locus YJR066W, strain TOR1, stronger effect = lower value",0.254 (active)
same,normalized growth,"locus YJR075W, strain HOC1, stronger effect = lower value",0.824 (active)

# Reference: PubChem BioAssay AID1159580 (chemical genetic matrix, 2015)
